# Test results taken from PubChem BioAssay (EPA / NIEHS).
# “And” between values parts separate entries of the source, which are not always exact repeats. Equal values may be shown once. Results filed as inconclusive are left out. Some structures have more than one record in an assay (separate samples or runs), and their calls can disagree. The source made the active and inactive calls. How the source made its calls, unless noted: active means hit-call score of the fitted dose curve at least 0.9, where 1 is the maximum; inactive means score below 0.9.
# How the values were obtained:
# [1] = target: Paired box protein Pax-6 (Homo sapiens) (UniProt P26367); assay: ATG_Pax6_CIS: Attagene CIS-FACTORIAL HepG2 Assay for human Paired Box 6 (PAX6) (AID 2282956); conditions: HepG2 CIS-FACTORIAL PAX6 reporter transcription, RNA readout; actives raise or lower the signal
# Paired box protein Pax-6 (Homo sapiens), sequence (P26367 whole entry, looked up): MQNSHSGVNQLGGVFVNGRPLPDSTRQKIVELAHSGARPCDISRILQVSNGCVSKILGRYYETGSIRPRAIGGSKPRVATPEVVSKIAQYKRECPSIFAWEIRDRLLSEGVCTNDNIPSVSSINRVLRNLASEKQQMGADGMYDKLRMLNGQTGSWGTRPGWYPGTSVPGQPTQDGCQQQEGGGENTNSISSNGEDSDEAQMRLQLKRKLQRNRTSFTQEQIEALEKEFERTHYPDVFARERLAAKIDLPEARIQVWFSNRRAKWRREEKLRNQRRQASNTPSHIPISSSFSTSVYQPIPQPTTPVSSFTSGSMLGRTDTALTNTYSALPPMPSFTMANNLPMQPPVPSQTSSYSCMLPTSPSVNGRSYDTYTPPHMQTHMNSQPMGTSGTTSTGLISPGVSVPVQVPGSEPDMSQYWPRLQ
# Outline: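 Read-out is reporter transcript level, measured by RT-PCR with fluorescent primer extension and capillary electrophoresis after 24 h dosing of transfected HepG2 cells. Activity in either direction fitted relative to DMSO control.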
# [2] = ATG_PXRE_CIS: Attagene CIS-FACTORIAL HepG2 Assay for human Pregnane X Receptor Element (PXRE) (AID 2282957); conditions: HepG2 Attagene CIS-FACTORIAL PXRE reporter, mRNA; actives raise or lower the signal
# Outline: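 After a 24 h chemical incubation, total RNA from transfected HepG2 cells was reverse-transcribed and reporter cDNA amplified, FAM-labeled, HpaI-digested and sized by capillary electrophoresis. DMSO served as baseline for bidirectional curve fitting.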
# [3] = ATG_PPRE_CIS: Attagene CIS-FACTORIAL HepG2 Assay for human Peroxisome Proliferator-activated Response Element (PPRE) (AID 2282958); conditions: HepG2 PPRE cis-element reporter, Attagene transcription factor profiling; actives raise or lower the signal
# Outline: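 Endogenous PPRE-driven transcription is measured in HepG2 cells carrying transfected multi-reporter constructs. Reporter transcripts are quantified by RT-PCR, HpaI digestion and capillary electrophoresis 24 h after dosing. DMSO baseline, bidirectional fit.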
# [4] = ATG_RORE_CIS: Attagene CIS-FACTORIAL HepG2 Assay for human RAR-related Orphan Receptor Element (RORE) (AID 2282959); conditions: HepG2 Attagene cis-factorial RORE reporter, mRNA; actives raise or lower the signal
# Outline: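 RORE reporter transcripts reflecting endogenous factor activity were read after 24 h compound exposure of transfected HepG2 cells, using reverse transcription, PCR, fluorescent labelling and capillary electrophoresis sizing. Gain or loss fitted against DMSO.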
# [5] = target: Transcription factor Sp1 (Homo sapiens) (UniProt P08047); assay: ATG_Sp1_CIS: Attagene CIS-FACTORIAL HepG2 Assay for human Specificity Protein 1 (Sp1) (AID 2282961); conditions: HepG2 Sp1 cis-reporter transcription, actives raise or lower the signal
# Transcription factor Sp1 (Homo sapiens), sequence (P08047 whole entry, looked up): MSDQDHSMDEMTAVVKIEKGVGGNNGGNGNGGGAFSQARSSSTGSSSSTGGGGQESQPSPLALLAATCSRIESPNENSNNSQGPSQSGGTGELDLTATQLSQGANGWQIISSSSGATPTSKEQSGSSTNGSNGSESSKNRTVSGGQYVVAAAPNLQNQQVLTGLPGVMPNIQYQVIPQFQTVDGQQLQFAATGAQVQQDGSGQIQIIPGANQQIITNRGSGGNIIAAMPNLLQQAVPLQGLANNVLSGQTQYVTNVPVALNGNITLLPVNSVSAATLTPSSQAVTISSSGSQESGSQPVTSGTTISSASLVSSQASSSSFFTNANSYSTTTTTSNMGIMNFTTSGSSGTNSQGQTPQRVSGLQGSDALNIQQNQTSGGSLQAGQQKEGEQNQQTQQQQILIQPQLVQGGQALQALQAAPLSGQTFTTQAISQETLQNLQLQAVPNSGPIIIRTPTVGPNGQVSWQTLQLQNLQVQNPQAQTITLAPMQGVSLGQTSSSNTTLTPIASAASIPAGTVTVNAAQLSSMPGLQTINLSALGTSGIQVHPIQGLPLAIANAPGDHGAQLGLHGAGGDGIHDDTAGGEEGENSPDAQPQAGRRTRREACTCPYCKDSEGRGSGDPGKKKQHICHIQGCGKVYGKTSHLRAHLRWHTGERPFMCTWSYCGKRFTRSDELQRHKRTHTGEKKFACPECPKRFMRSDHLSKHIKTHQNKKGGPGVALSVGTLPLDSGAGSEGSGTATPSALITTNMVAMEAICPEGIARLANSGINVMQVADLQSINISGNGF
# Outline: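 Read-out is reporter transcript level, measured by RT-PCR and fluorescent capillary electrophoresis after 24 h chemical treatment. System: transiently transfected HepG2 cells reporting endogenous transcription factor activity; gain or loss fitted against DMSO baseline.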
# [6] = ATG_SREBP_CIS: Attagene CIS-FACTORIAL HepG2 Assay for human Sterol Regulatory Element Binding (SREBP) (AID 2282962); conditions: HepG2 Attagene cis-factorial SREBP reporter, mRNA; actives raise or lower the signal
# Outline: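 Endogenous SREBP activity read as cis-element-driven reporter transcript in transiently transfected HepG2, 24 h post-dosing; quantified via RT-PCR plus capillary electrophoresis of fluorescent fragments. Gain or loss of signal fitted relative to DMSO baseline.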
# [7] = target: Signal transducer and activator of transcription 3 (Homo sapiens) (UniProt P40763); assay: ATG_STAT3_CIS: Attagene CIS-FACTORIAL HepG2 Assay for human Signal Transducer and Activator of Transcription 3 (STAT3) (AID 2282963); conditions: HepG2, Attagene cis-factorial STAT3 reporter transcription; actives raise or lower the signal
# Signal transducer and activator of transcription 3 (Homo sapiens), sequence (P40763 whole entry, looked up): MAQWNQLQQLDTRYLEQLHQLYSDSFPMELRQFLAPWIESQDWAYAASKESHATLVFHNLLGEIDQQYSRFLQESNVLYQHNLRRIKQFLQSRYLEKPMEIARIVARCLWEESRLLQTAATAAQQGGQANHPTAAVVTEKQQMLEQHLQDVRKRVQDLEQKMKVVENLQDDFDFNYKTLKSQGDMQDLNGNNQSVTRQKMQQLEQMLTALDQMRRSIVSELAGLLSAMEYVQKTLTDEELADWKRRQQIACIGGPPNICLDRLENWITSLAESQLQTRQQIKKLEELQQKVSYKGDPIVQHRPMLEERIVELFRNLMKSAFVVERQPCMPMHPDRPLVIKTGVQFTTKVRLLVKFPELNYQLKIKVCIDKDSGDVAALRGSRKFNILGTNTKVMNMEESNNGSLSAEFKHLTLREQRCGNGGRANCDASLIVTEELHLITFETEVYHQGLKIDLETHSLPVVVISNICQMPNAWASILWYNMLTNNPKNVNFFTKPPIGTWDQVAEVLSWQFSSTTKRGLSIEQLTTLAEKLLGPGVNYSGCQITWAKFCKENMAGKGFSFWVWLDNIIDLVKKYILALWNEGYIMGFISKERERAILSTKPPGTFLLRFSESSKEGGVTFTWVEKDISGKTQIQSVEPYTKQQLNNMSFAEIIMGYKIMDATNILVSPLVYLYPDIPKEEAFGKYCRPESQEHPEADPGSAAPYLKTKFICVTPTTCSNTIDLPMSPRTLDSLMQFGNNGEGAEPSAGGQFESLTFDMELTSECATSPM
# Outline: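 Cis-factorial format: endogenous transcription factors in HepG2 drive transfected reporter units. After 24 h treatment, reporter RNA was reverse-transcribed, amplified, FAM-labelled and HpaI-digested before CE analysis; activity scored in both directions against DMSO.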
# [8] = ATG_TA_CIS: Attagene CIS-FACTORIAL HepG2 Assay for human TA Basal Promoter (AID 2282964); conditions: HepG2 Attagene CIS-factorial TA basal promoter reporter; actives raise or lower the signal
# Outline: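 HepG2 cells transiently transfected with multiplexed cis-promoter reporter units, dosed 24 h. Reporter mRNA measured by RT-PCR, 6-FAM labelling, HpaI digestion and capillary electrophoresis; bidirectional fit versus DMSO baseline, serving as background control.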
# [9] = ATG_TCF_b_cat_CIS: Attagene CIS-FACTORIAL HepG2 Assay for human T-Cell-Factor with beta-catenin (TCF/b-cat) (AID 2282965); conditions: HepG2 TCF/beta-catenin cis-reporter transcription, actives raise or lower the signal
# Outline: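 Endogenous TCF/LEF activity read as reporter transcript level via RT-PCR and capillary electrophoresis fluorescence in transfected HepG2, 24 h exposure; gain or loss of signal fitted against DMSO controls.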
# [10] = ATG_TAL_CIS: Attagene CIS-FACTORIAL HepG2 Assay for human TAL Basal Promoter (AID 2282966); conditions: HepG2 Attagene cis-factorial TAL promoter reporter; actives raise or lower the signal;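 further: background control endpoint measuring basal TAL promoter reporter mRNA not a specific factor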
# Outline: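 Basal-promoter background-control endpoint from a multiplexed HepG2 reporter panel. Cells were exposed 24 h, then reporter mRNA was read by RT-PCR/CE fluorescence and fitted in both directions relative to DMSO.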
# [11] = ATG_TGFb_CIS: Attagene CIS-FACTORIAL HepG2 Assay for human Transforming Growth Factor (TGF) (AID 2282967); conditions: HepG2 Attagene CIS TGFb reporter, mRNA transcription; actives raise or lower the signal
# Outline: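 HepG2 cells transiently transfected with cis-promoter-driven multiplexed reporter units; 24 h compound exposure. Reporter mRNA measured by RT-PCR, 6-FAM labeling, HpaI digestion and capillary electrophoresis; bidirectional fit versus DMSO baseline.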
# [12] = ATG_VDRE_CIS: Attagene CIS-FACTORIAL HepG2 Assay for human Vitamin D Receptor Element (VDRE) (AID 2282968); conditions: HepG2 VDRE cis-reporter transcription, actives raise or lower the signal
# Outline: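 Measures endogenous factor activity through cis-element-driven reporter transcripts in transiently transfected HepG2. Cells are treated 24 h; reporter mRNA is quantified by RT-PCR and capillary electrophoresis; fitting is bidirectional.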
# [13] = target: Estrogen receptor (Homo sapiens) (UniProt P03372); assay: ATG_ERa_TRANS: Attagene TRANS-FACTORIAL HepG2 Assay for human Estrogen Receptor alpha (ERa) (AID 2282970; active means hit-call score of the fitted dose curve at least 0.9, where 1 is the maximum); conditions: HepG2 Attagene TRANS ERa GAL4 reporter, mRNA
# Estrogen receptor (Homo sapiens), sequence (P03372 whole entry, looked up, the tested form may be a part): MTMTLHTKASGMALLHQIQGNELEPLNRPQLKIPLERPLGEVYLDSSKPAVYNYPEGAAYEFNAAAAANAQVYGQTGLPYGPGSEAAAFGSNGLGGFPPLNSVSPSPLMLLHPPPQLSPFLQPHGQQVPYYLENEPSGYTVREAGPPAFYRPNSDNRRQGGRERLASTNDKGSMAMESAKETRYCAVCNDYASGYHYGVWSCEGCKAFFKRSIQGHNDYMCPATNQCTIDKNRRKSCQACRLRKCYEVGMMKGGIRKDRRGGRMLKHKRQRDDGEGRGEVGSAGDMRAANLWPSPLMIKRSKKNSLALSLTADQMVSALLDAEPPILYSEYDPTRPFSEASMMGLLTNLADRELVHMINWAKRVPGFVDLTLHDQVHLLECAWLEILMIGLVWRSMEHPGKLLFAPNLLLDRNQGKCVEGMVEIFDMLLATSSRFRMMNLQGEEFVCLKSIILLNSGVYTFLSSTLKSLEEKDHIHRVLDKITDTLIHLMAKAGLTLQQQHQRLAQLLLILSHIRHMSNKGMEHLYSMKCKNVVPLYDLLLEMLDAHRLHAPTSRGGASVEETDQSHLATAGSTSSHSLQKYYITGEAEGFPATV
# Outline: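 Gal4-fusion ERa transactivation, measured as reporter transcript level in transiently transfected HepG2 cells. Exposure 24 h; RT-PCR plus capillary electrophoresis with fluorescence detection.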
# [14] = target: X-box-binding protein 1 (Homo sapiens) (UniProt P17861); assay: ATG_Xbp1_CIS: Attagene CIS-FACTORIAL HepG2 Assay for human X-box Binding Protein 1 (XBP1) (AID 2282972); conditions: HepG2 XBP1 cis-element reporter, Attagene multiplex; actives raise or lower the signal
# X-box-binding protein 1 (Homo sapiens), sequence (P17861 whole entry, looked up): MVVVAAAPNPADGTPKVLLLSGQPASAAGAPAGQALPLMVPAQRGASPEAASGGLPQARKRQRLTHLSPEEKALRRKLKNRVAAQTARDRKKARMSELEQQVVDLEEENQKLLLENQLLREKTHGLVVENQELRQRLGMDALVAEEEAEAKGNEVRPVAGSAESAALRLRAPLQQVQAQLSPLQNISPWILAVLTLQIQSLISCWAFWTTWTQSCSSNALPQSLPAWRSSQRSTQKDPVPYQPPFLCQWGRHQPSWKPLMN
# Outline: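 Reporter transcripts were quantified by RT-PCR with fluorescent primer extension and capillary electrophoresis after 24 h chemical exposure. Cells: transiently transfected HepG2 carrying cis-regulated reporter constructs; data fitted bidirectionally relative to DMSO.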
# [15] = ATG_M_19_TRANS: Attagene TRANS-FACTORIAL HepG2 Assay for M19 Transcription Factor (Internal Marker) (AID 2282974; active means hit-call score of the fitted dose curve at least 0.9, where 1 is the maximum); conditions: HepG2 Attagene TRANS-FACTORIAL M19 internal marker reporter
# Outline: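 Background-control readout: after 24 h chemical exposure of transfected HepG2 carrying GAL4-driven reporter units, RNA was reverse-transcribed, amplified, fluorescently labeled and sized by capillary electrophoresis; gain-of-signal fit against DMSO.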
# [16] = ATG_Sox_CIS: Attagene CIS-FACTORIAL HepG2 Assay for human SRY-box transcription factor (SOX) (AID 2282960); conditions: HepG2 Attagene cis-factorial SOX reporter, mRNA; actives raise or lower the signal
# Outline: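 Reporter transcripts, measured by RT-PCR and capillary electrophoresis of labelled fragments, report endogenous SOX transcription factor activity. Transiently transfected human HepG2 cells receive chemical for 24 h; changes in either direction are fitted relative to DMSO.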
# [17] = target: Steroid hormone receptor ERR1 (Homo sapiens) (UniProt P11474); assay: ATG_ERRa_TRANS: Attagene TRANS-FACTORIAL HepG2 Assay for human Estrogen-Related Receptor alpha (ERRa) (AID 2282971; active means hit-call score of the fitted dose curve at least 0.9, where 1 is the maximum); conditions: HepG2 Attagene TRANS reporter, ERRa transactivation
# Steroid hormone receptor ERR1 (Homo sapiens), sequence (P11474 whole entry, looked up, the tested form may be a part): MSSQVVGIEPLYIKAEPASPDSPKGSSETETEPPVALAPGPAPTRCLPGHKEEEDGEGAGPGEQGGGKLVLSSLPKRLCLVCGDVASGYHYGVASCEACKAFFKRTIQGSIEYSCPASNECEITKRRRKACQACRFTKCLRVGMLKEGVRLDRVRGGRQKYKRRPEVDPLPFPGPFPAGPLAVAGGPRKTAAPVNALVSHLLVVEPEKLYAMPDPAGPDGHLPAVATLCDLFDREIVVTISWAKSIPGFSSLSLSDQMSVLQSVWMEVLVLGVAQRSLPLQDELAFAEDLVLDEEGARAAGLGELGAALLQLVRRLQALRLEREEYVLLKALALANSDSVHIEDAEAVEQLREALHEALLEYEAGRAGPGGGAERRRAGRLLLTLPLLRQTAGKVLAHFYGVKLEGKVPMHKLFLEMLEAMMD
# Outline: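 HepG2 cells transiently transfected with GAL4-UAS reporter units and chimeric NR-Gal4 constructs; after 24 hour compound incubation, reporter mRNA quantified by RT-PCR, fluorescent labelling and capillary electrophoresis, gain of signal versus DMSO.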
# [18] = ATG_PBREM_CIS: Attagene CIS-FACTORIAL HepG2 Assay for human Phenobarbital-responsive Enhancer Module (PBREM) (AID 2282955); conditions: HepG2 PBREM cis-reporter, Attagene multiplexed transcription; actives raise or lower the signal
# Outline: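 Endogenous transcription factor activity was read from reporter transcripts in transiently transfected human HepG2 liver cells after 24 h dosing. RT-PCR products were fluorescently labelled, HpaI-cut and sized by capillary electrophoresis; activity fitted bidirectionally against DMSO baseline.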
# [19] = target: Nuclear receptor subfamily 1 group I member 3 (Homo sapiens) (UniProt Q14994); assay: ATG_CAR_TRANS: Attagene TRANS-FACTORIAL HepG2 Assay for human Constitutive Androstane Receptor (CAR) (AID 2282969; active means hit-call score of the fitted dose curve at least 0.9, where 1 is the maximum;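 further: activators raise reporter mRNA above DMSO so AC50 marks induction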); conditions: HepG2 Attagene TRANS-FACTORIAL CAR reporter
# Nuclear receptor subfamily 1 group I member 3 (Homo sapiens), sequence (Q14994 whole entry, looked up, the tested form may be a part): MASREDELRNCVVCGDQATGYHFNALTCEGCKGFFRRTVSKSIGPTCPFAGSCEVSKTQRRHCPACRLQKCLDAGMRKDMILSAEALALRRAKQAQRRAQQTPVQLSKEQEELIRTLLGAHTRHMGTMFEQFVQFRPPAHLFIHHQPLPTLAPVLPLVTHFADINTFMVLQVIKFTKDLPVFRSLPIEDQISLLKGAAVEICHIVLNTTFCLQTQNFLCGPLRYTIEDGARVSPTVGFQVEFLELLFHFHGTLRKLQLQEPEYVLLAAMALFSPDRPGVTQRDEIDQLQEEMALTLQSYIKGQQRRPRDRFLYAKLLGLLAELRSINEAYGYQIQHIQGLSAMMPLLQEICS
# Outline: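 Signal is reporter mRNA induction relative to DMSO, measured 24 h after dosing by RT-PCR with fluorescent primer extension and capillary electrophoresis. Human HepG2 liver cells carried transiently transfected chimeric NR-Gal4/GAL4-UAS reporter constructs.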
# [20] = target: Androgen receptor (Homo sapiens) (UniProt P10275); assay: ATG_AR_TRANS: Attagene TRANS-FACTORIAL HepG2 Assay for human Androgen Receptor (AR) (AID 2282973; active means hit-call score of the fitted dose curve at least 0.9, where 1 is the maximum); conditions: HepG2 Attagene TRANS-FACTORIAL AR reporter transcription
# Androgen receptor (Homo sapiens), sequence (P10275 whole entry, looked up, the tested form may be a part): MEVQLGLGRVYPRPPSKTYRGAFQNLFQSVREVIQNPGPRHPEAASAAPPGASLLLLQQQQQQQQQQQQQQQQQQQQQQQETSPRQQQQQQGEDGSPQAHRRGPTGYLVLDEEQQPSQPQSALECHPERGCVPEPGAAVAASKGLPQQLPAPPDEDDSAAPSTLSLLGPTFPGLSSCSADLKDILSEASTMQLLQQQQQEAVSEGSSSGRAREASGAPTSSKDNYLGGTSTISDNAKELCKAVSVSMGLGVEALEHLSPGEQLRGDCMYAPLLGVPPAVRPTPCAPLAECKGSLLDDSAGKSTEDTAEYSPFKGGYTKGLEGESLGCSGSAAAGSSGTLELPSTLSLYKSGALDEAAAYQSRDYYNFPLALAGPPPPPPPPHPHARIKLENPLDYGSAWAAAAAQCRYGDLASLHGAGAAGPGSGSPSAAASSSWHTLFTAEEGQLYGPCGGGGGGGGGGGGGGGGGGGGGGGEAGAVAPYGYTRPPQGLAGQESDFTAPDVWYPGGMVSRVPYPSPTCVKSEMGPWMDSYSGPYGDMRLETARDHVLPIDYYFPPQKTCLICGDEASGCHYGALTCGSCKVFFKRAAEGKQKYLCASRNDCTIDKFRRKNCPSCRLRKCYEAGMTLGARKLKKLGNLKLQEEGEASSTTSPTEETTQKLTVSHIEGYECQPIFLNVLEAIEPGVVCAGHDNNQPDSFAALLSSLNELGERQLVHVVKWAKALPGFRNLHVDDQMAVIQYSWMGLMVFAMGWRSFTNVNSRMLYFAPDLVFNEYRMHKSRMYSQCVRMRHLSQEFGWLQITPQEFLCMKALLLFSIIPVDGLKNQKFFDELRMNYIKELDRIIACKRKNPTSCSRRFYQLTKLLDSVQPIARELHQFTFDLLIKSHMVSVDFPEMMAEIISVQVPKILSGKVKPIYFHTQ
# Outline: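 HepG2 cells transiently transfected with AR-Gal4 chimera and GAL4-UAS reporter units; chemical exposure 24 h. Reporter mRNA quantified by RT-PCR with fluorescent labelling and capillary electrophoresis; gain-of-signal fitted against DMSO.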
smiles,measurement,setting,value
C=CC1(C)OC(=O)N(c2cc(Cl)cc(Cl)c2)C1=O (centres undefined),outcome,[1],inactive
same,AC50,[2],17.3 µM (active) and 31.1 µM (active) and 33 µM (active)
same,outcome,[2],inactive
same,outcome,[3],inactive
same,outcome,[4],inactive
same,outcome,[5],inactive
same,outcome,[6],inactive
same,outcome,[7],inactive
same,outcome,[8],inactive
same,outcome,[9],inactive
same,outcome,[10],inactive
same,outcome,[11],inactive
same,outcome,[12],inactive
same,outcome,[13],inactive
same,outcome,[14],inactive
same,outcome,[15],inactive
CCNc1nc(Cl)nc(NC(C)C)n1,outcome,[1],inactive
same,AC50,[2],27.4 µM (active) [middle of 4 runs]
same,outcome,[3],inactive
same,outcome,[4],inactive
same,outcome,[16],inactive
same,outcome,[5],inactive
same,outcome,[6],inactive
same,outcome,[7],inactive
same,outcome,[8],inactive
same,outcome,[9],inactive
same,outcome,[10],inactive
same,outcome,[11],inactive
same,outcome,[12],inactive
same,outcome,[13],inactive
same,outcome,[17],inactive
same,outcome,[14],inactive
same,outcome,[15],inactive
C=CCC1=C(C)[C@@H](OC(=O)[C@@H]2[C@@H](C=C(C)C)C2(C)C)CC1=O,AC50,[18],5.59 µM (active)
same,outcome,[1],inactive
same,AC50,[2],965 nM (active)
same,outcome,[4],inactive
same,outcome,[5],inactive
same,outcome,[6],inactive
same,outcome,[7],inactive
same,outcome,[8],inactive
same,outcome,[9],inactive
same,outcome,[10],inactive
same,outcome,[11],inactive
same,AC50,[12],6.05 µM (active)
same,outcome,[19],inactive
same,outcome,[13],inactive
same,outcome,[17],inactive
same,outcome,[14],inactive
Cc1cc(Cl)ccc1OCC(=O)O,outcome,[18],inactive
same,outcome,[1],inactive
same,outcome,[2],inactive
same,outcome,[4],inactive
same,outcome,[5],inactive
same,outcome,[6],inactive
same,outcome,[7],inactive
same,outcome,[8],inactive
same,outcome,[9],inactive
same,outcome,[10],inactive
same,outcome,[11],inactive
same,outcome,[12],inactive
same,outcome,[19],inactive
same,outcome,[13],inactive
same,outcome,[14],inactive
same,outcome,[20],inactive
same,outcome,[15],inactive
CC(C)Oc1cc(-n2nc(C(C)(C)C)oc2=O)c(Cl)cc1Cl,AC50,[18],0.427 µM (active)
same,outcome,[1],inactive
same,AC50,[2],284 nM (active)
same,outcome,[3],inactive
same,outcome,[4],inactive
same,outcome,[5],inactive
same,outcome,[6],inactive
same,outcome,[7],inactive
same,outcome,[8],inactive
same,outcome,[9],inactive
same,outcome,[10],inactive
same,outcome,[11],inactive
same,AC50,[12],0.667 µM (active)
same,outcome,[19],inactive
same,outcome,[13],inactive
same,outcome,[14],inactive
same,outcome,[20],inactive
same,outcome,[15],inactive
CC1=C(C(=O)Nc2ccccc2)SCCO1,outcome,[1],inactive
same,AC50,[2],40400 nM (active)
same,outcome,[3],inactive
same,outcome,[4],inactive
same,outcome,[5],inactive
same,outcome,[6],inactive
same,outcome,[7],inactive
same,outcome,[8],inactive
same,outcome,[9],inactive
same,outcome,[10],inactive
same,outcome,[11],inactive
same,outcome,[12],inactive
same,outcome,[13],inactive
same,outcome,[17],inactive
same,outcome,[14],inactive
CCON=C(CC)C1=C(O)CC(c2c(C)cc(C)cc2C)CC1=O (centres undefined),outcome,[18],inactive
same,outcome,[1],inactive
same,AC50,[2],34900 nM (active)
same,outcome,[3],inactive
same,outcome,[4],inactive
same,outcome,[5],inactive
same,outcome,[6],inactive
same,outcome,[7],inactive
same,outcome,[8],inactive
same,outcome,[9],inactive
same,outcome,[10],inactive
same,outcome,[11],inactive
same,outcome,[12],inactive
same,outcome,[13],inactive
same,outcome,[14],inactive
